In PubChem BioAssay AID455 (Sanford-Burnham Center for Chemical Genomics, 2006) one finds augmentation data, which are given here for five molecules.

Each structure is given as a SMILES string. Screen size: about 10,000 compounds; about 20 (0.2%) were called active. This is one part of a sample in which actives are shown more often than they occur.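 How the source made its calls: active means a compound raising TNF-alpha-driven VCAM-1 surface staining, with its hit status upheld on visual or statistical review; inactive means the rest, including hits rejected on review.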

A short description of this assay: boosters of cytokine-driven VCAM-1 levels – cell-based, plate reader, pooled HUVEC, TNFa stimulus (AID 455).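 On augmentation: 0% = TNFa plus DMSO wells and 100% = a visually confirmed top hit.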 Conditions: HUVEC TNFa-induced VCAM-1 immunofluorescence; hits give high values,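 tested at 5 µM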.
For `COc1ccccc1/C=C1/C(=N/O)C2CCN1CC2`, the augmentation is 81.5% (active). To `Cc1cccc(N2CCc3c2nc2ccccc2c3N)c1` belongs “inactive”; to `O=C(CCCOc1ccc(Cl)cc1Cl)N1CCC2(CC1)OCCO2`, “inactive”. With `O=C(Cn1ncc2c3ccccc3n(Cc3ccc(F)cc3)c2c1=O)N1CCC2(CC1)OCCO2`, the augmentation entry was “inactive”. With `COc1ccc(C2SCC(=O)Nc3c2c(=O)[nH]n3C2CCCCCC2)cc1OC` (stereo not given), the augmentation entry is “inactive”.
